The source of these data is PubChem BioAssay (NCI).

Compounds without any hit were thinned out: in the full panel of roughly 83,000, 20% have a hit.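 Single-dose data. Exposure time 48 hours. Values below 10 considered active.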 A number with no mark means an inactive call. The source made the active and inactive calls.

Some test systems named below: RPMI-8226 leukemia; OVCAR-8 ovarian; OVCAR-5 ovarian; OVCAR-4 ovarian; SK-OV-3 ovarian; IGROV1 ovarian; OVCAR-3 ovarian; HS 578T breast; NCI/ADR-RES ovarian; T-47D breast; BT-549 breast; MDA-MB-435 melanoma; SW-620 colon; MCF7 breast; HCT-116 colon; HCC-2998 colon; KM12 colon.
Holding throughout (assay): NCI-60 one-dose screen, 48 h (100 = growth as untreated, 0 = no growth, -100 = all killed)
Common to all, as to conditions: 10 µM unless noted

For the compound `Nc1ccc(C2=NN(c3ccccc3)C(c3ccc(Cl)cc3)C2)cc1` (stereo not drawn), the growth with RPMI-8226 leukemia is -20.1% (active); in the assay with OVCAR-8 ovarian, 81.8%; in the assay with OVCAR-5 ovarian, 84.2%; in the assay with OVCAR-4 ovarian, 96.7%; in the assay on SK-OV-3 ovarian, 90.1%; with IGROV1 ovarian it was 94.5%. The growth is 51.7% in the assay on OVCAR-3 ovarian; 102% with HS 578T breast; 89.6% in the assay with NCI/ADR-RES ovarian; 63.8% in the assay with T-47D breast; 70.4% in the assay on BT-549 breast; 49.9% in the assay on MDA-MB-435 melanoma. Moreover, the growth in the assay with SW-620 colon is 41.2%; in the assay on MCF7 breast, 14.5%; in the assay with HCT-116 colon it was -57.3% (active); in the assay on HCC-2998 colon, 76.8%; in the assay on KM12 colon, 18.3%.

As to `N=C(N)/N=C(\CCc1nc2ccccc2[nH]1)c1nc2ccccc2[nH]1`, the growth with RPMI-8226 leukemia was 105%; with OVCAR-8 ovarian it was 105%; with OVCAR-5 ovarian, 90%; in the assay with OVCAR-4 ovarian it was 107%; in the assay with SK-OV-3 ovarian it was 108%; in the assay on IGROV1 ovarian it was 114%. Also, the growth in the assay on OVCAR-3 ovarian was 109%; with HS 578T breast it was 99.4%; in the assay on NCI/ADR-RES ovarian, 93.4%; in the assay with T-47D breast, 99.7%; with BT-549 breast, 104%; in the assay with MDA-MB-435 melanoma, 109%. The growth is 104% in the assay with SW-620 colon; 86.3% in the assay on MCF7 breast; 102% with HCT-116 colon; 100% with HCC-2998 colon; 103% with KM12 colon.

For `COc1ccc(-c2nn(-c3ccccc3)cc2/C=C2\SC(=S)N(CCc3ccc(O)cc3)C2=O)cc1`, the growth is 70.2% with RPMI-8226 leukemia; 86.5% in the assay on OVCAR-8 ovarian; 99.7% in the assay with OVCAR-5 ovarian; 78.7% in the assay on OVCAR-4 ovarian; 98.8% in the assay on SK-OV-3 ovarian; 78.6% in the assay with IGROV1 ovarian. Moreover, the growth was 94% in the assay on OVCAR-3 ovarian; 79.1% in the assay on HS 578T breast; 90.3% in the assay on NCI/ADR-RES ovarian; 56.3% in the assay on T-47D breast; 103% with BT-549 breast; 84.4% with MDA-MB-435 melanoma. Moreover, the growth is 87.6% in the assay with SW-620 colon; 70.5% with MCF7 breast; 90.2% in the assay with HCT-116 colon; 107% in the assay on HCC-2998 colon; 81.5% in the assay on KM12 colon.

`O=c1[nH]c(Cl)nc2c1cnn2-c1ccccc1`: the growth in the assay on RPMI-8226 leukemia is 51.7%; in the assay with OVCAR-8 ovarian, 106%; with OVCAR-5 ovarian it was 97.2%; with OVCAR-4 ovarian it was 82.6%; in the assay on SK-OV-3 ovarian, 110%; in the assay on IGROV1 ovarian, 108%. Further, the growth was 93.4% in the assay with OVCAR-3 ovarian; 93.4% in the assay on HS 578T breast; 96.3% with NCI/ADR-RES ovarian; 98.4% with T-47D breast; 52.9% in the assay on BT-549 breast; 52.4% in the assay with MDA-MB-435 melanoma. Also, the growth was 50.6% with SW-620 colon; 84.3% with MCF7 breast; 31% with HCT-116 colon; 91.2% with HCC-2998 colon; 18.6% in the assay with KM12 colon.

`COc1ccc(-c2cc(Cc3cccs3)c(=O)n(Cn3cncn3)n2)cc1`: the growth was 98.7% in the assay on RPMI-8226 leukemia; 92.9% with OVCAR-8 ovarian; 88% in the assay on OVCAR-5 ovarian; 98.5% in the assay on OVCAR-4 ovarian; 103% with SK-OV-3 ovarian; 122% with IGROV1 ovarian. The growth in the assay with OVCAR-3 ovarian was 113%; in the assay with HS 578T breast, 106%; in the assay on NCI/ADR-RES ovarian it was 101%; in the assay on T-47D breast, 93.9%; in the assay on BT-549 breast, 109%; in the assay with MDA-MB-435 melanoma it was 106%. Besides, the growth with SW-620 colon is 110%; in the assay on MCF7 breast it was 93.2%; with HCT-116 colon, 101%; in the assay on HCC-2998 colon it was 108%; with KM12 colon, 108%.

In the case of `Cn1c(=O)c2c(nc(Br)n2CCC(=O)Nc2ccc(F)cc2)n(C)c1=O`, the growth is 101% in the assay on RPMI-8226 leukemia; 100% in the assay on OVCAR-8 ovarian; 94.7% in the assay with OVCAR-5 ovarian; 114% with OVCAR-4 ovarian; 83.6% in the assay with SK-OV-3 ovarian; 107% in the assay on IGROV1 ovarian. Also, the growth in the assay with OVCAR-3 ovarian was 125%; in the assay on HS 578T breast it was 102%; in the assay on NCI/ADR-RES ovarian, 101%; in the assay with T-47D breast, 97.3%; in the assay with BT-549 breast, 91.8%; in the assay on MDA-MB-435 melanoma, 108%. The growth in the assay with SW-620 colon was 103%; with MCF7 breast, 100%; with HCT-116 colon, 85.5%; with HCC-2998 colon, 103%; in the assay on KM12 colon it was 107%.

In the case of `COc1ccc(-c2oc3cc(O)c(OC)c(O)c3c(=O)c2OC)cc1O`, the growth in the assay on RPMI-8226 leukemia is 12.3%; in the assay with OVCAR-8 ovarian it was 25.3%; in the assay on OVCAR-5 ovarian it was 57%; in the assay with OVCAR-4 ovarian it was 65.6%; in the assay with SK-OV-3 ovarian, 24.5%; in the assay with IGROV1 ovarian it was 12.2%. Also, the growth in the assay on OVCAR-3 ovarian is -40.1% (active); in the assay on HS 578T breast, -27.4% (active); in the assay with NCI/ADR-RES ovarian it was -4.16% (active); with T-47D breast, 53.1%; with BT-549 breast, -4.89% (active); in the assay on MDA-MB-435 melanoma it was -45.9% (active). The growth was 19.2% in the assay with SW-620 colon; 19% with MCF7 breast; 2.2% (active) in the assay with HCT-116 colon; 90.1% in the assay with HCC-2998 colon; 2.13% (active) with KM12 colon.

`Oc1ccc(Cc2ccc(O)c(C3CC(c4ccc(Cl)cc4)=NN3)c2)cc1C1CC(c2ccc(Cl)cc2)=NN1` (stereo not drawn): the growth with RPMI-8226 leukemia is 17.4%; with OVCAR-8 ovarian, 15.8%; in the assay with OVCAR-5 ovarian it was 37.8%; in the assay on OVCAR-4 ovarian it was 43.5%; in the assay on SK-OV-3 ovarian it was 50.5%; in the assay with IGROV1 ovarian, 18.5%. The growth in the assay on OVCAR-3 ovarian is 10% (active); in the assay with HS 578T breast, 13.8%; with NCI/ADR-RES ovarian it was 4.68% (active); in the assay with T-47D breast, 38.3%; in the assay on BT-549 breast, 36.2%; in the assay on MDA-MB-435 melanoma, 3.35% (active). Besides, the growth in the assay on SW-620 colon is 13.6%; with MCF7 breast, 17.5%; with HCT-116 colon, 1.4% (active); in the assay on HCC-2998 colon, 11.3%; in the assay with KM12 colon, 12%.

As to `O=NC1CC=CCC1c1ccccc1` (stereo not drawn), the growth was 114% in the assay on RPMI-8226 leukemia; 108% with OVCAR-8 ovarian; 94.5% with OVCAR-5 ovarian; 106% in the assay with OVCAR-4 ovarian; 111% in the assay with SK-OV-3 ovarian; 111% in the assay with IGROV1 ovarian. For the same compound, the growth in the assay with OVCAR-3 ovarian was 118%; in the assay with HS 578T breast it was 125%; in the assay on NCI/ADR-RES ovarian, 104%; in the assay with T-47D breast, 111%; in the assay on BT-549 breast it was 105%; in the assay on MDA-MB-435 melanoma, 112%. The growth was 105% in the assay on SW-620 colon; 108% with MCF7 breast; 95.6% in the assay with HCT-116 colon; 104% in the assay on HCC-2998 colon; 112% in the assay with KM12 colon.
